Among all 48,000 compounds or so, about 13,000 (27%) showed an effect of 50% or more. The list shows a part of the results.
tested on: Wolbachia pipientis; assay: Anti-Wolbachia Cell-Based Screen; assay type: functional; set-up: scale not given: in the data most compounds retested in dose-response had high values; details: 5 µM

Row | SMILES | Percent Effect [%]
1 | Cc1cc(C)c(C(=O)N2CCC3(CCCN(CC(C)(C)C)C3)C2)[nH]1 (centres undefined) | -1
2 | O=C(COc1ccccc1)N(Cc1ccncc1)C1CC1 | -3.212
3 | CN1C(=O)C(c2cccnc2)CC12CCN(C(=O)c1cccn1C)CC2 (centres undefined) | -11.09
4 | CN(C)CC(=O)N1CCC2(CC1)Cc1ccccc1CN(C)C2=O.O=C(O)C(F)(F)F | 100.6
5 | CSc1nccc(N2CCCC(c3nccn3C(C)C)C2)n1 (centres undefined) | 6.418
6 | CN(C)c1cc(C(=O)NCC2(c3cccc(F)c3)CCOCC2)ccn1 | -10.3
7 | NC(=O)c1cnc(NCC(=O)NCc2ccco2)c(Cl)c1 | -1.038
8 | CCCc1nnc2sc(C3CCN(C4CCN(C)CC4)CC3)nn12 | 110.3
9 | CCOCC(=O)Nc1cc(C)cnc1OC | -15.44
10 | O=C(NCCc1ccc2c(c1)OCO2)C1CCCN(Cc2ccco2)C1 (centres undefined) | -5.327
11 | Cc1ncsc1CCC(=O)N1CCCC1c1cccnc1 (centres undefined) | -20.99
12 | CC(C)(C)c1cc(=O)n2c(n1)SCC(C(=O)NCc1ccccn1)C2 (centres undefined) | 106.1
13 | Cc1cnn(CC(C)NCc2ccc(-n3cccn3)cc2)c1 (centres undefined) | 9.413
14 | Cc1cc(C)n(C2CCCN(C(=O)c3ccc(N(C)C)nc3)C2)n1 (centres undefined) | 99.92
15 | O=C(C[C@@H]1COC[C@H]2CN(C(=O)c3cccnc3)C[C@@H]12)N1CCCC1.O=C(O)C(F)(F)F | 97.49
16 | CN(C)Cc1nnc(C2CCN(C(=O)CCc3cccs3)CC2)n1C | -18.7
17 | CC(CO)(NC(=O)Nc1nncs1)C1CCCCC1 (centres undefined) | -9.276
18 | CC(C)(C)n1ncc2c(=O)[nH]c(N3CC(O)C3)nc21 | 23.02
19 | COc1cc(-c2cc(=O)[nH]cn2)cc(OC)c1OC | 108.3
20 | O=C(CCc1cccs1)N1CCCC1c1noc(C2CC2)n1 (centres undefined) | 100.7
21 | CCCC(NC(=O)c1cnccn1)c1nnc2ccccn12 (centres undefined) | 41.87
22 | c1cnn(CC2CN(Cc3csc(-c4ccsc4)n3)CCO2)c1 (centres undefined) | -6.772

Row | SMILES | Percent Effect [%]
23 | O=C(c1ccccn1)N1C[C@@H]2CC[C@H](C1)N(C(=O)CCc1ccsc1)C2 | -35.6
24 | CC(=O)NCCOc1c(C)cccc1C | -5.514
25 | Cc1nc(CN2CCCN(C(=O)C3(C#N)CCCCC3)CC2)cs1 | -0.8463
26 | CN(C)C(C(=O)NCCn1cccc1)c1cccc(F)c1 (centres undefined) | 1.101
27 | c1coc(-c2noc(CN3CCCC(Cn4cncn4)C3)n2)c1 (centres undefined) | -0.1927
28 | CC(C)NC1CCc2c(ccc(=O)n2CC2CC2)C1.O=C(O)C(F)(F)F (centres undefined) | -1.359
29 | CCOCC1CN(C(=O)COc2ccccc2)Cc2cn(C)nc21 (centres undefined) | -5.674
30 | NC(=O)C1CN(Cc2c(O)ccc3oc4c(c23)CCCC4)CCO1 (centres undefined) | -16.77
31 | COCCN1CCC(CNC(=O)Nc2ccc(SC(F)(F)F)cc2)C1 (centres undefined) | -1.712
32 | CN(C)C(=O)N1CCC[C@]2(C(=O)N(C)C)CN(c3ccccn3)C[C@@H]2C1.O=C(O)C(F)(F)F | 123.8
33 | CCn1cc(CN2CCC(c3nnc(CN(C)C)n3CC)CC2)cn1 | -1.722
34 | CC(C)COC(=O)N1CC(=O)N(Cc2ccco2)CC(O)C1 (centres undefined) | 111.6
35 | CN(CCn1ccc2ccccc21)C(=O)Cc1nnn[nH]1 | -2.882
36 | CC(C)(C)OC(=O)Cn1cccc(S(=O)(=O)N2CCCC2)c1=O | 1.983
37 | COCCn1cc(C(=O)N2CCCC2c2ccc(F)cc2)ccc1=O (centres undefined) | -7.034
38 | O=C(c1csc(C2CC2)n1)N1CCCC1Cn1cccn1 (centres undefined) | 109.4
39 | O=C1N(c2ccc(F)cc2)Cc2n[nH]c(=O)n21 | 2.178
40 | CC1c2ccc(F)cc2CCN1C(=O)c1nc(=O)[nH][nH]1 (centres undefined) | 110
41 | COCC(=O)N1CCN(C(C)=O)C[C@@H]1C(=O)OC | 18.89
42 | CCN1CCN(c2ncnc3c2CCN(C(=O)C2CC2)C3)CC1 | -21.72
43 | Cc1n[nH]c(C)c1S(=O)(=O)N1CCC(Oc2cnccn2)CC1 | 120.8
44 | CCc1cnccc1C(=O)NC1CCN(C(=O)OC)CC1 | 94.08

Row | SMILES | Percent Effect [%]
45 | O=C(C1CC=CC1)N1CC[C@H]2[C@@H]1CCC(=O)N2c1ccccc1 | -0.4954
46 | Cc1nn(C)cc1-c1cc(C(F)(F)F)c2c(C)nn(CC(=O)O)c2n1 | 1.02
47 | NS(=O)(=O)N1CCc2ccc(NC(=O)Cc3ccc(F)cc3)cc21 | -5.162
48 | O=C([C@H]1CCCO1)N1CCC2(CC1)Cc1ccccc1CNC2=O | -31.67
49 | CCOC(=O)N1CCN(c2nc(C)ncc2CC)CC1 | -1.601
50 | O=C(CCC(=O)Nc1ccccc1)NCC(=O)c1ccc(F)cc1F | -8.283
51 | CC(=O)NC1CCN(c2cc(-c3ccccc3)nc3c(C)c(C)nn23)C1 (centres undefined) | -1.812
52 | O=C(CC1CCCC1)NCCn1ccc(-c2ccccn2)n1 | -10.47
53 | CCN(C(=O)Nc1cccnc1OC)C1CC1 | -1.512
54 | CC(O)CN1CCN(C(=O)c2ccnc(N(C)C)c2)CC1 (centres undefined) | -11.32
55 | N#CC1(NC(=O)COC(=O)Cn2cccn2)CCCC1 | 0.9044
56 | CC1c2ncc(COCC3CCOCC3)n2CCN1Cc1cccnc1.O=C(O)C(F)(F)F.O=C(O)C(F)(F)F (centres undefined) | -7.39
57 | O=C(O)C(F)(F)F.O=C1CCCN1Cc1ncn2c1CN(C(=O)N1CCCC1)CCC2 | 106.2
58 | Cc1nc(NC(=O)c2cccnc2N2CCOCC2)sc1C | -47.07
59 | CN(Cc1cccnc1)C1COC2(CCN(Cc3nccs3)CC2)C1.O=C(O)C(F)(F)F.O=C(O)C(F)(F)F.O=C(O)C(F)(F)F (centres undefined) | 111.1
60 | CCSc1ccc(C(=O)N2CCC3(CCC(=O)N(C)C3)CC2)s1 | 103.4
61 | Cc1cccc(-c2noc(CN3CCC(c4ccn[nH]4)CC3)n2)c1 | -15.7
62 | CCCC(O)CN1CC(C)(C)CN(C(=O)c2ccc(SC)cc2)CC1=O (centres undefined) | 118.8
63 | CN1CC2(CCN(C(=O)c3ccc4c(=O)n(C)cnc4c3)C2)OC1=O (centres undefined) | -9.693
64 | CCC[C@@H]1CN(Cc2cnc3c(S(C)(=O)=O)cnn3c2)C[C@H]1N(C)C | -11.35

— ChEMBL document CHEMBL3988442, “University of Dundee, Small-Polar-MMV Screening Library” (2021)
